Assay outcomes deposited in PubChem by The Scripps Research Institute Molecular Screening Center.
MITF inh: human MITF inhibition, primary screen. AlphaScreen MITF homodimerization, bead proximity signal. actives 0.91% (n = 650,000). AID 1259374. O75030. inhibition, % at 2.6 µM; in the data active means inhibition above about 50%;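 further: 0% = vehicle wells with protein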
TEAD-YAP block: TEAD-YAP interaction inhibition; HEK-TIYL cells, TEAD-Gal4/YAP UAS-luciferase luminescence; AID 1259422; actives 1.4% (n = 640,000); inhibition, % at 9.12 µM; in the data active means inhibition above about 32%;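 further: 0% = median of test compound wells and 100% = reference inhibitor wells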
GPR151 ag: activates the human receptor GPR151. Q8TDV0. PathHunter beta-arrestin GPR151 cells, luminescence. activation, % at 11.2 µM. actives 1% (n = 650,000). AID 1508602; in the data active means activation above about 4.9%;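 further: 0% = median of compound wells and 100% = cells with positive control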
FBW7 act: human FBW7 E3 ligase activation, primary screen | AlphaScreen FBW7–phospho-cyclin E peptide binding, activator screen | AID 1259310 | normalized activity (activation), % at 26.1 µM | actives 0.13% (n = 650,000) | Q969H0; in the data active means normalized activity above about 1.9%;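 further: purified mutant Fbw7 with reduced substrate affinity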
Target sequence (Q969H0 whole entry, looked up): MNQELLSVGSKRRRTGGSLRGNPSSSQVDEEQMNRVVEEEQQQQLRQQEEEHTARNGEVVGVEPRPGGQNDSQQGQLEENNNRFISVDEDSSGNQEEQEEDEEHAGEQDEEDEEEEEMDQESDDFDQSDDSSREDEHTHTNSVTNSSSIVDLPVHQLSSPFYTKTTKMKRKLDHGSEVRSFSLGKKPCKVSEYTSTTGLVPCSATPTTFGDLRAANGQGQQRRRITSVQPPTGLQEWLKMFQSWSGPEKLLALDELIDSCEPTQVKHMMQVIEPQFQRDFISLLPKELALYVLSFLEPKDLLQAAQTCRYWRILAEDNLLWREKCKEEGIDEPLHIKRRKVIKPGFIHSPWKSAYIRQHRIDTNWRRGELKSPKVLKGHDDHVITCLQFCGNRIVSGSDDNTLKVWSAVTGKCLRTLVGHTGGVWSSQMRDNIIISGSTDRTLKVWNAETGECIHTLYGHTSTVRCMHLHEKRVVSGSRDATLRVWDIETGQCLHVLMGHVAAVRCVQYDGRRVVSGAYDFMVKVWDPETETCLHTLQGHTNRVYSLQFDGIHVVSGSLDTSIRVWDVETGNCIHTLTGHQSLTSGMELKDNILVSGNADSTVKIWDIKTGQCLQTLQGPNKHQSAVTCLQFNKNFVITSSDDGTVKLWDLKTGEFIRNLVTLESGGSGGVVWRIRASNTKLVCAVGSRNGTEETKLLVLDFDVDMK
Starred values were filed as active, the others as inactive. An excerpt weighted towards active compounds, which were near 3.5% of everything screened.

SMILES | MITF inh | TEAD-YAP block | GPR151 ag | FBW7 act
NC(=O)c1sc2nc3c(c(-c4cccs4)c2c1N)CCC3 | 2.8 | 44.4* | -0.7 | 0.0
COC(=O)c1ccc(NC(=O)CSc2nnc3[nH]c(=O)c(C)c(C)n23)cc1 | 17.5 | 10.2 | -2.4 | 0.5
O=C(CSc1ccccn1)Nc1cc(NC(=O)CSc2ccccn2)cc(C(=O)O)c1 | -13.0 | -2.4 | 0.8 | 0.2
Cc1cc(C)cc(NC(=O)c2cc3ccccc3o2)c1 | 2.0 | -26.6 | -0.6 | 0.0
O=C(Oc1ccccc1)C1CCCN1S(=O)(=O)c1cccc2nsnc12 (centres undefined) | 9.0 | -5.4 | -0.1 | 0.3
O=C(CN1CCN(Cc2ccccc2Cl)CC1)N/N=C\c1c(O)ccc2ccccc12 | 24.4 | 74.1* | 1.9 | 0.0
N#CCCN(C(=O)CCl)c1ccc(F)cc1 | 3.1 | 82.1* | 0.3 | -0.2
O=C(Nc1ccc([N+](=O)[O-])cn1)c1ccc(COc2ccc(F)cc2)o1 | -2.9 | -0.1 | 0.2 | -0.1
CCN1CCN(c2nc(NCC3CCCO3)c3ccccc3n2)CC1 (centres undefined) | 5.5 | -8.3 | 0.7 | -0.6
O=C(c1ccc2c(=O)n(-c3ccc(F)c(Cl)c3)c(=S)[nH]c2c1)N1CCOCC1 | 4.3 | -0.8 | -0.8 | 0.0
COC(=O)c1c(NC(=O)/C=C/C(=O)O)sc(Cc2ccccc2)c1C | 2.3 | 36.1* | -0.9 | 0.5
COc1cccc(/C=N/NC(=O)COc2cc(C)ccc2C(C)C)c1O | 1.5 | 57.5* | -0.2 | -0.2
Cc1ccc(N(CCC#N)C(=O)CCl)cc1 | 10.4 | 76.6* | 4.4 | -0.1
Cc1cc(C)cc(OCC(=O)NNC(=O)C2COc3ccccc3O2)c1 (centres undefined) | -7.0 | 8.4 | -0.6 | 0.0
CCCCOc1ccc(C(=O)NO)cc1OC | -7.2 | 39.7* | -0.9 | 0.2
O=C1CC(c2ccccc2)c2c(ccc3ccccc23)N1 (centres undefined) | 12.5 | 8.9 | 1.3 | 0.4
COCCOC(=O)C1=C(C)NC2=C(C(=O)CC(c3ccc(OC)cc3)C2)C1c1cc(OC)c(OC)c(OC)c1 (centres undefined) | 0.9 | 15.7 | 0.5 | 0.1
Cc1ccc(O)c(N=Nc2ncn[nH]2)c1 | 47.2 | 80.5* | 2.8 | -2.1
Cn1cc(-c2ccnc(NC(=O)Cc3ccc4c(c3)OCO4)c2)cn1 | 1.8 | 33.9* | 1.5 | -0.7
N#CC(C#N)=NNc1ccc(SC(F)F)cc1 | 5.8 | 73.6* | 0.8 | -0.1
CC(=O)NC1=NN(C(C)=O)C(C)(c2ccccc2)S1 (centres undefined) | -4.1 | 61.4* | -0.6 | -0.2
N#Cc1c(Cl)nc(Nc2ccccc2)c(Cl)c1Cl | 11.6 | 33.5* | 0.0 | 0.8
O=C1CCCc2c1sc1nc3n(c(=O)c21)CCCCC3 | -2.5 | -44.2 | -0.8 | -0.2
CCOC(=O)N1CCc2c(sc(NC(=O)c3cccc(Br)c3)c2C#N)C1 | -13.3 | 41.5* | -0.5 | -0.1
Cc1cc(C(=O)NCC2CCC3(CCN(Cc4ccccc4F)CC3)O2)no1 (centres undefined) | -3.3 | 1.0 | -1.0 | -0.1
SMILES | MITF inh | TEAD-YAP block | GPR151 ag | FBW7 act
CCOC(=O)C1C(=O)CC(=O)CC1c1ccc(OC)cc1 (centres undefined) | 1.0 | 6.9 | 1.7 | 0.0
O=[N+]([O-])c1ccc(N2N=C(c3ccccc3)CC2c2ccccc2O)cc1 (centres undefined) | 0.5 | -10.2 | 0.0 | 3.5*
CC(C)[C@H]1CN(C)CCN1C(=O)CCc1nnc(-c2ccc3c(c2)OCO3)o1 | -3.9 | -5.1 | 2.7 | -0.1
Cc1ccc(-n2ncc3c(SCC(=O)NCc4ccco4)ncnc32)c(C)c1 | 6.0 | 38.7* | -1.5 | 0.2
CCc1ccc(C2=CC(c3cc(OC)ccc3OC)n3ncnc3N2)cc1 (centres undefined) | 4.2 | 51.3* | -0.3 | 0.0
N[C@H](Cc1ccc(Cl)cc1)c1nc2ccc(-c3cn[nH]c3)cc2c(=O)[nH]1 | 10.9 | 94.1* | -0.6 | -0.6
Nc1nc(SCC(=O)Nc2cccc([N+](=O)[O-])c2)sc1C(=O)Nc1nccs1 | 5.2 | 32.4* | -4.6 | -0.1
Cn1c(-c2ccccc2)cn2c3ccccc3nc12 | 4.8 | 30.3 | -0.1 | 0.6
N#Cc1cc2cc3c(cc2nc1SCC(=O)Nc1ccccc1)OCCO3 | -8.3 | -8.0 | -0.6 | -0.1
COc1ccc(Cn2c(C(C)O)nc3ccccc32)cc1F (centres undefined) | -0.4 | 5.9 | -1.4 | -0.2
COc1ccc(CC(=O)Nc2cc3cc(-c4cn[nH]c4)ccc3cn2)cc1 | -5.1 | 95.9* | -2.2 | -0.1
OC1CCN(c2ncn(-c3ccc(Nc4nccc(-c5cc(F)cc(N6CCOCC6)c5)n4)cc3)n2)CC1 | -0.5 | 91.0* | 0.6 | -0.1
COc1ccc(OC)c(CNc2ncc(-c3cccc(Br)c3)n2C)c1 | 24.6 | 43.0* | -0.2 | -0.3
Cn1nnc2cc(NC(=O)Nc3ccccc3F)ccc21 | 2.1 | 11.5 | -2.9 | 0.2
FC(F)(F)c1cccc(CNc2ccnc(Nc3ccc(-n4ccnc4)cc3)n2)c1 | 7.0 | 35.8* | 2.8 | -0.1
COc1cc2oc(=O)cc(C)c2cc1C=O | 12.4 | 62.0* | -1.0 | 0.1
N#Cc1ccccc1/C=C\C(=O)NCCCCCC(=O)O | 25.3 | -8.4 | -1.5 | 0.8
Cc1[nH]ncc1-c1ccc(NC(=O)C2COc3ccccc3C2)cc1 (centres undefined) | -5.5 | 41.4* | 2.5 | 0.0
O=C(Nc1nc(-c2cccc([N+](=O)[O-])c2)cs1)c1cccnc1 | 0.7 | -0.1 | 1.2 | 0.1
COc1cccc(CN(CCN(C)C)C(=O)Nc2ccc(-c3cn[nH]c3)cc2N(C)C)c1 | 25.3 | 49.6* | -1.5 | -0.2
O=C(CN1C(=O)c2ccc([N+](=O)[O-])cc2C1=O)N1CCOCC1 | -6.4 | -2.5 | -1.1 | 0.5
Cc1cc(NC(=O)COc2ccc(-n3cnnn3)cc2)no1 | -3.9 | 1.6 | 1.7 | -0.2
CC12Oc3ccccc3C(NC(=S)N1c1cccc(Br)c1)C2C(=O)Nc1ccc(Cl)cc1 (centres undefined) | -1.6 | 7.1 | 0.3 | -0.2
Cc1ccc(Nc2nc(-c3c(C)nc4cc(C)ccn34)cs2)c(C)c1 | -1.3 | 41.7* | -1.0 | -0.1
Cc1ccsc1CN(C(=O)c1ccc(Cl)c([N+](=O)[O-])c1)C1CCS(=O)(=O)C1 (centres undefined) | 14.5 | 6.8 | -0.1 | 0.0
SMILES | MITF inh | TEAD-YAP block | GPR151 ag | FBW7 act
COc1cc(Nc2nccn3c(-c4ccc(Cl)cc4)cnc23)cc(OC)c1OC | 15.2 | 16.5 | -0.6 | 0.5
COc1cc(OC)c(S(=O)(=O)Nc2ccc3c(c2)OCCO3)cc1NC(C)=O | 3.1 | 34.6* | 0.4 | -0.1
CCN(Cc1ccccc1)Cc1ccc(C(=O)NCC2CCCO2)c(=O)[nH]1 (centres undefined) | 9.8 | -3.3 | -1.1 | 0.0
O=C(N/N=C/c1c(O)ccc2ccccc12)c1ccc(F)cc1 | 14.3 | 75.6* | -1.4 | -0.2
O=C(Nc1ccc2c(c1)OCO2)N1CCC(c2nnc(C3CC3)s2)CC1 | -15.1 | -22.9 | -0.4 | 2.6*
CCCOc1ccc2ccccc2c1/C=C1\SC(N)=NC1=O | 4.8 | 52.1* | 0.0 | -0.1
Cc1cc2ncn(S(=O)(=O)c3ccc(Cl)c(Cl)c3)c2cc1C | 10.1 | 3.6 | -0.8 | 0.1
CC(=O)Nc1cc2nn(-c3ccccc3)nc2cc1C | -12.4 | 50.1* | -6.5 | 0.0
COCc1cc(C)nc2sc(C(=O)NC(C)c3ccccc3)c(N)c12 (centres undefined) | -14.0 | -2.9 | 0.0 | 0.1
